MBD2 DNA inh – blocks human MBD2 binding to methylated DNA. TR-FRET, MBD2 binding to methylated oligonucleotide. inhibition, % at 4.4 µM. AID 686964. 370,000 tested, 0.31% active. Q9UBB5; in the data active means inhibition above about 13%
rCAG RNA binder – binds r(CAG) RNA repeats; 370,000 tested, 1.3% active; inhibition, % at 3 µM; AID 651821; r(CAG) RNA repeat, TO-PRO-1 dye displacement fluorescence;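 active means inhibition above the plate cutoff, the mean of all test compounds on that plate plus 3 SD, cut at about 35% in these data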;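 further: 0% = DMSO alone and 100% = 100 µM mitoxantrone as full dye displacement; higher means more dye released from RNA so lower well fluorescence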
ABHD5 PLIN5 PPI – blocks binding of human ABHD5 to perilipin-5 | Q00G26+Q8WTS1 | Split G. princeps luciferase complementation, luminescence, 4 h | inhibition, % at 4 µM | 360,000 tested, 0.78% active | AID 602281;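 active means inhibition above the mean inhibition across every tested compound plus 3 SD, cut at about 22% in these data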;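 further: 0% = DMSO only wells and the 100% control is not disclosed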
LEDGF integ inh – blocks HIV-1 LEDGF/p75-dependent DNA integration. inhibition, % at 3.7 µM. AID 743269. 370,000 tested, 0.64% active. TR-FRET IN-LEDGF/p75 DNA integration, Eu/Cy5;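 active means inhibition above the screen-wide mean plus 3 SD, cut at about 13% in these data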;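 further: signal is the Cy5 over europium emission ratio at 671 and 618 nm; 0% = plate median of compound wells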
PRMT1 inh – blocks human protein arginine methyltransferase 1. Q99873. recombinant PRMT1, activity-based probe fluorescence polarization. inhibition, % at 2.79 µM. 370,000 tested, 1.3% active. AID 652257;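 active means inhibition above about 21% made by adding two undisclosed values, limit read from the data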
UHRF1 MBD2 ctr – UHRF1 methyl-DNA binding inhibition | Q96T88 | UHRF1 binding to methylated oligo, TR-FRET | inhibition, % at 4.4 µM | 370,000 tested, 0.75% active | AID 687016; in the data active means inhibition above about 21%;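 further: UHRF1 SRA domain binding a hemimethylated CpG hairpin DNA probe; 0% = median of test compound wells and 100% = reference inhibitor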
Target sequence (Q96T88 whole entry, looked up, the tested form may be a part): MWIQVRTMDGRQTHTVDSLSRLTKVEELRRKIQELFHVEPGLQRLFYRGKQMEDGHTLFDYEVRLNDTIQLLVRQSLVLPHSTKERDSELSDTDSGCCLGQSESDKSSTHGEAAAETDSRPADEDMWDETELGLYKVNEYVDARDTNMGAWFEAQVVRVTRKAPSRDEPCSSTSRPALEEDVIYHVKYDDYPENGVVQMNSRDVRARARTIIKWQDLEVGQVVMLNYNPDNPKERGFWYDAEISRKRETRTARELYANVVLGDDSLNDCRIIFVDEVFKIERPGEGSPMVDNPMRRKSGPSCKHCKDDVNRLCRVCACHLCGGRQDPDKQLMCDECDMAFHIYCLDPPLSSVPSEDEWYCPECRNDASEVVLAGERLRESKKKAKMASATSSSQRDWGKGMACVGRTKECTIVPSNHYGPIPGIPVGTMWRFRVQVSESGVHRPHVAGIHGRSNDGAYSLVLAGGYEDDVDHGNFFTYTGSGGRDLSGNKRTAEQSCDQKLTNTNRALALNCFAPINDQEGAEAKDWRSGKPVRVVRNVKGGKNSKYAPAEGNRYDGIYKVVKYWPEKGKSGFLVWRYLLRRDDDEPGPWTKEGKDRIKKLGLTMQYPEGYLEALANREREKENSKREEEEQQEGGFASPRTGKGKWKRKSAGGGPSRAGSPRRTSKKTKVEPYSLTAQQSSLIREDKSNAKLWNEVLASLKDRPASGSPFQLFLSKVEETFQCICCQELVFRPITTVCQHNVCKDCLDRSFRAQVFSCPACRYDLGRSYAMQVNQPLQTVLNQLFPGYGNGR
ABHD5 PLIN5 conf – confirmation of human ABHD5-PLIN5 interaction inhibitors; shares compounds with ABHD5 PLIN5 PPI; biochemical ABHD5-PLIN5 interaction, luminescence; inhibition, % at 4 µM; 2,200 tested, 67% active; in the data active means inhibition above about 23%;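 further: 0% = DMSO vehicle wells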
HNF4 counter – active in HNF4 split-luciferase counter-screen for ABHD5-PLIN5 inhibitors; shares compounds with ABHD5 PLIN5 PPI; HNF4 dimerization, luminescence, biochemical; inhibition, % at 4 µM; 2,200 tested, 77% active; AID 651674;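 active means mean inhibition across replicate wells exceeding the computed hit threshold, cut at about 13% in these data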;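 further: light from luciferase halves that rejoin when HNF4 fusion proteins dimerize; 0% = DMSO only wells and the 100% control is not given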
* = called active by the depositor; / = no result given. The list is not random: actives were taken first. Their share in the collection is about 4.1%.

SMILES	MBD2 DNA inh	rCAG RNA binder	ABHD5 PLIN5 PPI	LEDGF integ inh	PRMT1 inh	UHRF1 MBD2 ctr	others
COC(=O)C1=C(c2ccc(Cl)c(C(F)(F)F)c2)C[C@@H]2CC[C@H]1N2C(=O)NCCOc1ccccc1	/	/	-2.7	/	/	/
CN1CC[C@@H]2CN[C@H](c3ccccc3)C[C@@H]21	-0.5	3.8	/	5.9	3.0	-2.2
Nc1c2c(nc3sc4c(c13)CCCC4)CCCC2	9.4	10.4	-0.2	1.9	0.0	28.8*
COC[C@H]1OC(=O)c2coc3c2[C@@]1(C)C1=C(C3=O)[C@@H]2CCC(=O)[C@@]2(C)C[C@H]1OC(C)=O	0.5	2.1	26.2*	5.9	20.4	-1.8	ABHD5 PLIN5 conf=8.3;HNF4 counter=68.5*
C=CCN(CC#CCO)Cc1ccc(OC)cc1OC	3.6	2.0	/	-2.5	-3.3	-3.6
O=C(O)Cn1cc(C=C2C(=O)NC(=O)NC2=O)c2ccccc21	-2.8	7.6	32.1*	-2.3	11.6	-8.0	ABHD5 PLIN5 conf=12.4;HNF4 counter=11.7
c1cc2c(cc1N1CCCCC1)C1CC2CCN1 (stereo not given)	6.5	3.5	3.2	0.4	-0.1	0.0
CN(C)c1ccc(/C=C/[N+](=O)[O-])cc1	2.8	4.9	71.3*	-5.4	-7.0	9.7	ABHD5 PLIN5 conf=85.5*;HNF4 counter=82.5*
CCOC(=O)c1c(NS(=O)(=O)c2ccccc2)n(CCCOC)c2nc3ccccc3nc12	8.2	26.9	-6.3	20.0*	2.8	13.2
C=Cc1cc(OC)c2c(c1)c(=O)oc1c2cc(OC)c2c(O)ccc(C3OC(C)C(O)C(C)(O)C3O)c21 (stereo not given)	31.2*	19.6	6.6	10.2	1.7	10.0
CC(C)c1ccc(N2C(=O)NC(=O)/C(=C/c3cnc(-c4ccccc4)nc3)C2=O)cc1	-0.8	23.3	11.9	1.7	8.8	-0.3
C/C(=N\NC(=O)c1ccncc1)c1c(O)n(Cc2ccccc2)c(=O)[nH]c1=O	-5.2	11.7	6.7	0.8	-0.5	-2.1
Cc1ccc(-n2c(C)cc(/C=C3/C(=O)NC(=O)N(Cc4ccco4)C3=O)c2C)cc1	3.2	15.6	3.4	28.4*	17.3	9.5
COc1cc(O)c(C(=O)O)c(-c2cc(O)c(O)cc2C)c1	4.1	10.8	19.4	9.7	66.9*	1.0
O=C(O)Cn1cc(/C=C2\C(=O)NC(=O)N(c3ccc(Cl)cc3)C2=O)c2ccccc21	-3.8	10.8	35.5*	0.3	0.6	-3.2	ABHD5 PLIN5 conf=33.0*;HNF4 counter=31.9*
O=c1[nH]c(=S)n(C2CC2)c(O)c1C=NCc1ccc(F)cc1	3.3	-1.2	2.2	-8.1	0.9	1.6
COc1ccc(OC(=O)N(C)C[C@@H]2OCc3cnnn3CCCC(=O)N([C@H](C)CO)C[C@@H]2C)cc1	-3.4	-1.6	-6.7	1.6	5.0	2.5
C/C=C1\NC(=O)[C@@H](NC(=O)[C@H](CCc2ccc(O)cc2)NC(=O)[C@H](C)NC(=O)[C@H](O)CO)[C@@H](C)OC(=O)[C@H](C(C)C)NC(=O)[C@H](Cc2ccc(O)cc2)N(C)C(=O)[C@H](Cc2ccccc2)N2C(=O)C(CC[C@H]2O)NC1=O (stereo not given in full)	-5.8	3.3	-0.9	1.7	-4.8	2.4
CCn1c(O)c(C=Nc2cc(Cl)ccc2Cl)c(=O)n(CC)c1=O	3.0	-0.9	12.7	-0.4	21.8*	-2.0
O=c1[nH]c(=S)n(CCC2=CCCCC2)c(O)c1C=NCc1cccnc1	-1.7	0.2	-0.1	0.7	-2.5	-1.3
C=C1C(=O)OC2CC(C)C3C=CC(=O)C3(C)C(O)C12 (stereo not given)	/	/	79.1*	/	/	/	ABHD5 PLIN5 conf=92.7*;HNF4 counter=90.3*
CCCCCn1c(NC(=O)c2ccco2)c(C(=O)OCC)c2nc3ccccc3nc21	/	/	16.3	/	/	/
COc1ccc(/C=C2\C(=O)NC(=S)N(C)C2=O)cc1C	6.0	26.4	-14.9	-5.9	44.9*	14.5
O=C1CC(=O)N(c2ccccc2)C(=O)N1	-11.0	3.2	29.0*	-0.2	1.0	-1.0	ABHD5 PLIN5 conf=5.2;HNF4 counter=23.9*
COC(=O)C1=C(c2cccc(OCc3ccccc3)c2)C[C@@H]2CC[C@H]1N2C(=O)NCCOc1ccccc1	4.8	1.3	3.2	2.0	-1.4	-1.1
SMILES	MBD2 DNA inh	rCAG RNA binder	ABHD5 PLIN5 PPI	LEDGF integ inh	PRMT1 inh	UHRF1 MBD2 ctr	others
CC1=C2C(=O)C3C(CC=C4CC(O)CCC43C)C2CCC12OC1CC(C)CNC1C2C (stereo not given)	0.0	-2.8	-1.6	1.9	-2.6	4.0
C/C(=C\c1ccc(N(C)C)cc1)[N+](=O)[O-]	-7.4	4.3	65.1*	-0.1	2.4	-7.0	ABHD5 PLIN5 conf=99.2*;HNF4 counter=98.2*
COc1cc(/C=C2\C(=O)NC(=O)N(c3ccccc3)C2=O)cc(OC)c1O	-0.5	-4.3	34.2*	-1.4	8.0	2.7	ABHD5 PLIN5 conf=16.5;HNF4 counter=22.0*
C=C1C(=O)O[C@H]2[C@H]1[C@H](OC(=O)CC(=O)O[C@@H]1C[C@@H](C)[C@@H]3C=CC(=O)[C@@]3(C)[C@H]3OC(=O)C(=C)[C@H]13)C[C@@H](C)[C@H]1C=CC(=O)[C@]12C	-3.3	15.1	74.5*	3.0	4.7	0.8	ABHD5 PLIN5 conf=91.0*;HNF4 counter=90.1*
CCOC(=O)CC[C@@H]1CC[C@]2(CCCN(Cc3cccnc3)C2)O1	-0.6	0.6	/	0.2	0.6	-2.9
O=C(N/N=C/c1c(O)n(-c2ccccc2)c(=S)[nH]c1=O)c1ccccc1	-2.5	6.1	9.2	-2.2	-1.6	-3.7
COC(=O)C1=C(C(=O)OC)SC2(S1)C(C(=O)OC)=C(C(=O)OC)Sc1c2ssc1=O	-18.0	10.9	90.7*	0.4	105.1*	-20.7	ABHD5 PLIN5 conf=101.8*;HNF4 counter=111.7*
CN1C(=O)C(=Cc2coc3ccccc3c2=O)C(=O)N(C)C1=O	-2.4	2.0	12.2	1.1	-0.1	-1.9
Cc1ccc(N2C(=O)CC(=O)NC2=O)cc1	-0.5	2.2	20.6	5.5	4.0	-5.3
COC1C(O)C(C)OC(OC2CCC3(C)C(CCC4C3C(O)CC3(C)C(C5=CC(=O)OC5)CCC43O)C2)C1O (stereo not given)	-2.1	-0.2	22.1*	-2.3	-0.7	4.5
CC(=O)C1=C(C)OC2=C(C(=O)CCC2)[C@@]12C(=O)N(C)c1ccccc12	1.7	1.4	/	3.7	-1.8	-1.6
O=C1NC(=O)N(c2ccc(Cl)cc2)C(=O)/C1=C\c1ccc(Sc2nc3ccccc3[nH]2)o1	1.2	49.2*	4.3	8.4	17.7	1.2
CC(NC(=O)OC1CC2CCC1(C)C2(C)C)P(=O)(Oc1ccccc1)Oc1ccccc1 (stereo not given)	1.4	/	/	-2.8	-2.2	1.2
COc1ccc(N2C(=O)NC(=O)/C(=C/c3cccc(OC(=O)c4cccs4)c3)C2=O)cc1Cl	-4.5	31.2	/	1.2	5.1	-2.6
N#CC1=C(N)Oc2c(c(=O)oc3ccccc23)C1c1cccnc1 (stereo not given)	2.7	-1.3	0.2	1.6	4.4	3.2
COC(=O)C1CN(C#N)N(c2ccc(Cl)cc2)C12c1ccccc1-c1ccccc12 (stereo not given)	/	/	74.0*	/	/	/
CN1CCN(c2ccc([N+](=O)[O-])c3no[n+]([O-])c23)CC1	-29.2	-207.0	-0.2	0.7	112.0*	-26.8
CCOC(=O)[C@]12Cc3cc(Cl)ccc3[C@H]1N(C1CCCCC1)C(=O)c1cc(OC)ccc12	2.1	5.5	60.9*	0.6	-2.4	-4.2	ABHD5 PLIN5 conf=39.2*;HNF4 counter=58.1*
